Only some compounds are listed: those with a hit (about 2.4% of all), similar ones and a draw of the others.
CHRM1 antagonist: antagonists of human M1 muscarinic receptor. P11229. CHO-K1 hM1, Fluo-8 calcium fluorescence, ACh EC80 antagonist. inhibition, % at 3 µM. actives 1.3% (n = 360,000). AID 588852;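 active = percent inhibition above its own plate's cutoff, namely the mean of that plate's compound wells plus 3 SD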;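 also: peak over basal fluorescence ratio during 140 s after agonist addition; 0% = ACh EC80 plus DMSO and 100% = DMSO alone without agonist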
Target sequence (P11229 whole entry, looked up): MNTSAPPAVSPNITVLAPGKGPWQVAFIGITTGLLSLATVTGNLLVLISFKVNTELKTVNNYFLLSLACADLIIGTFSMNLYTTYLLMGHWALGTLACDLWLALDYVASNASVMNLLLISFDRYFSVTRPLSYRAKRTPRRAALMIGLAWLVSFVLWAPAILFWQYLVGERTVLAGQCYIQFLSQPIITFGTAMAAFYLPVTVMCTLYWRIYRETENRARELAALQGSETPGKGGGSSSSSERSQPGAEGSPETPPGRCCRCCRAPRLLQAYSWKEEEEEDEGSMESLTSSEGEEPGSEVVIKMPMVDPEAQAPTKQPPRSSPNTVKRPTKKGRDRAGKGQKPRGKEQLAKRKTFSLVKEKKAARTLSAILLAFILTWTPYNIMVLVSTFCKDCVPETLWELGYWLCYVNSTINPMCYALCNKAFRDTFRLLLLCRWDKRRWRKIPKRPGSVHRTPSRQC
CHRM1 agonist: human M1 muscarinic receptor agonism; P11229; CHO-K1 hM1, Fluo-8 calcium fluorescence, agonist mode; 0% DMSO, 100% acetylcholine EC100; activation, % at 3 µM; actives 0.33% (n = 360,000);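 active = activation above the run's mean compound activation plus 3 SD, cut at about 16% in these data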;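 also: peak over basal fluorescence ratio within a 140 s kinetic read after compound addition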
M1 PAM parental: nonselective activator or artifact in parental CHO-K1 calcium assay; ATP EC20, Fluo-8 calcium fluorescence; 0% at ATP EC20, 100% at ATP max; actives 0.02% (n = 360,000); AID 602247; activation, % at 3 µM;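 active = activation above the run cutoff, the mean activation of all test compounds plus 3 SD, cut at about 40% in these data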;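 also: peak over basal fluorescence ratio in a 140 s read after ATP addition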
CHRM1 PAM: human CHRM1 positive allosteric modulation; CHO-K1 hM1, Fluo-8 calcium fluorescence, ACh EC20; 0% = ACh EC20, 100% = maximal ACh; activation, % at 3 µM; actives 0.088% (n = 360,000); in the data active = activation above about 19%, passing the limit was not always enough
CHO-K1 Ca antag: nonselective inhibitor or artifact in parental CHO-K1 cells; ATP-induced calcium, Fluo-8 fluorescence; inhibition, % at 3 µM; actives 0.6% (n = 360,000); AID 602250;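 active = inhibition above a per-plate cutoff, the plate's mean sample inhibition plus 3 SD, cut at about 24% in these data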;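 also: 0% = DMSO plus EC80 ATP and 100% = DMSO alone without ATP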
M1 ag parental: M1 agonist counterscreen hit in parental CHO-K1 cells; Fluo-8 calcium fluorescence; scaled to maximal ATP response, vehicle zero; activation, % at 3 µM; actives 0.48% (n = 360,000); AID 602248; in the data active = activation above about 15%;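 also: untransfected CHO-K1 host cells lacking M1 receptor as counterscreen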
* marks the source's active call; other numbers are inactive results; . = no result shown.

SMILES	CHRM1 antagonist	CHRM1 agonist	M1 PAM parental	CHRM1 PAM	CHO-K1 Ca antag	M1 ag parental
COc1ccc2[nH]c(=O)c(CN(CCO)S(=O)(=O)c3c(C)ccc4nsnc34)cc2c1	4	-1	-8	1	29*	1
COC(=O)c1cc(S(=O)(=O)N2CCC(c3cc(OC)ccc3OC)C2)c[nH]1 (stereo not given)	23	5	-7	-11	10	16*
CCCCN1C(=O)C(=O)N(CC(=O)c2cc(C)n(-c3cc(C)on3)c2C)C1=O	6	-4	3	-4	-6	2
Cn1c(=O)n(C)c2cc([N+](=O)[O-])c(N3CCN(S(=O)(=O)c4ccc5ccccc5c4)CC3)cc21	-4	0	12	5	-14	1
Cc1ccc([N+](=O)[O-])c(OCCN2CCCCCC2)c1	-2	-10	20	-1	1	16*
C=CC[C@@H](CC(=O)N(CCO)Cc1ccccc1)C(=O)N[C@H](COC(=O)[C@@H](CC=C)Cc1ccc(F)cc1)c1ccccc1	7	-2	-3	-1	-13	1
CCC(C)NC(=O)c1ccc(CN2CCc3ccccc3C2)cc1 (stereo not given)	65*	-9	7	-26	-6	1
O=S(=O)(c1ccc(N2CCCCCC2)nc1)N1CCCC1	70*	-13	13	-33	4	1
Clc1cccc(CNc2ccn3nc(-c4cccs4)cc3n2)c1	-12	4	21	12	-7	1
CN(C)CC[C@@H](c1ccc(Br)cc1)c1ccccn1	42	-8	-2	-26	6	0
CN(C)C1=NC[C@H](Cc2ccccc2)N1CCCCc1ccccc1	34*	-9	13	-23	-17	2
Cc1ccc(-c2nnc(N3CCN(C(=O)COc4cccc(C)c4)CC3)c3ccccc23)cc1	32	-9	10	-24	-10	0
COC(=O)c1cccc(CC2(C)C(=O)Nc3cc(-c4ccccc4Cl)ccc32)c1 (stereo not given)	-9	-1	-2	6	12	0
COCC(C)NC(=O)c1ccc(CN2CCc3ccccc3C2)cc1 (stereo not given)	65*	-9	-4	-25	16	0
CCNCCC(=O)N1c2ccccc2Sc2ccc(C(F)(F)F)cc21	100*	-9	11	-29	-4	0
CCOC(=O)c1c(C)n(C)c2cc(-c3cccc(C(F)(F)F)c3)c(O)cc12	13	-3	-14	-7	27*	-1
CCC(c1nnnn1C1CCCC1)N1CCN(C/C=C/c2ccccc2)CC1 (stereo not given)	-20	-3	14	-4	-10	6
CC(=O)Nc1cccc(-c2nc3ccc(NC(C)=O)cc3s2)c1	5	-5	22	8	-9	1
Cc1ccccc1C(=NCCCN(C)C)c1ccccc1C	77*	-15	19	-28	-3	0
O=C1NC(=O)C2(N1)C(=O)c1cccc3cccc2c13 (stereo not given)	6	49*	1	-9	20	100*
CCOC(=O)c1[nH]ncc1CN1CCCC(C(=O)c2ccc(C(C)(C)C)cc2)C1 (stereo not given)	38*	-6	-7	-10	-6	1
CSc1ccccc1NS(=O)(=O)c1ccccc1	-4	-2	-8	8	25*	0
CCOc1ccc(S(=O)(=O)n2cc(F)c(=O)[nH]c2=O)cc1	28	-2	-10	-21	24*	5
CC1(C#CC[N+]2(C)CCCCC2)CCC2C(O1)c1ccccc1OC2(C)C (stereo not given)	82*	103*	17	-5	-20	0
NNC(=O)C(=O)Nc1ccc(Cl)c(Cl)c1	-23	-2	4	10	-5	1
SMILES	CHRM1 antagonist	CHRM1 agonist	M1 PAM parental	CHRM1 PAM	CHO-K1 Ca antag	M1 ag parental
Cc1ccc(S(=O)(=O)N2CC3(O)CN(C(=O)OC(C)C)N(C(=O)OC(C)C)CC3(OC(=O)Nc3cccs3)C2)cc1 (stereo not given)	8	0	-9	-10	2	1
O=C(NCC(c1ccco1)N1CCCCC1)c1ccc(S(=O)(=O)Nc2ccccc2)cc1 (stereo not given)	32*	-4	4	-25	-10	5
CCC(C)NCCOCCOc1cc(C)c(Cl)c(C)c1 (stereo not given)	54*	-7	10	-25	-1	1
COc1cc(CNc2ncc(-c3ccc(Br)cc3)n2C)cc(OC)c1O	11	-4	0	-5	6	6
CC1(C(=O)Nc2ccc3[nH]ncc3c2)CCN1C(=O)C1(c2ccccc2)CC1 (stereo not given)	-18	0	10	11	-4	1
O=C(Nc1ccc(S(=O)(=O)Nc2ncccn2)cc1)C1=COCCO1	-13	-2	-12	19	-3	0
O=C1c2cc(S(=O)(=O)N(CCO)CCO)ccc2-c2ccc(S(=O)(=O)N(CCO)CCO)cc21	-14	0	18	9	3	16*
COc1ccc(S(=O)(=O)N2CCOCC2)cc1NC(=O)C1CC(=O)N(c2ccc3c(c2)OCCO3)C1 (stereo not given)	-2	-3	-5	0	-9	0
CCOC(=O)C1=CCN(S(=O)(=O)c2ccc(F)cc2)C1c1cccc(F)c1 (stereo not given)	7	-4	-7	0	27*	2
O=C(O)c1cc2c(cc1Cl)N1CCCCCC1=NS2(=O)=O	3	-8	9	3	-5	10
CCCc1nnc(SCC(=O)Nc2nccs2)o1	-14	1	13	21	-14	0
CC(=O)N1CCc2cc(S(=O)(=O)NCCC(=O)NCCc3ccc(Cl)cc3)ccc21	7	0	1	-5	-2	16*
CC1(C)CC[C@]2(C(=O)O)CC[C@]3(CO)C(=CCC4[C@@]5(C)C[C@H](O)[C@H](O)[C@@](C)(C(=O)O)C5CC[C@]43C)[C@@H]2C1 (stereo not given in full)	-8	8	1	27*	-16	0
CC(=O)Nc1sc2c(c1C(c1ccccc1Cl)N1CCN(CCO)CC1)CCCC2 (stereo not given)	45*	-8	14	-26	2	1
CC1CCN(CC(=O)Nc2ccc3c(c2)OCO3)CC1	-8	-8	5	7	3	17*
COc1ccc(C2(O)CCN(CC(=O)Nc3nc(-c4ccccc4)cs3)CC2)cc1	13	-6	16	-6	1	5
O=C(Cn1nnc2ccccc2c1=O)Nc1cccc(S(=O)(=O)N2CCOCC2)c1	10	0	10	2	-5	0
Nc1c(C(=O)CSc2n[nH]c(-c3ccccc3)n2)c(=O)[nH]c(=O)n1C1CC1	-27	2	1	29*	-1	0
O=C(Nc1ccc(Oc2ccccc2)cc1)c1ccc2sc([C@H]3C[C@H](O)[C@@H](CO)O3)nc2c1	23	-4	11	-5	0	6
Cn1cc(S(=O)(=O)N2CCOCC2)cc1C(=O)NCc1ccccc1Cl	-11	-4	30	5	-18	1
O=C(NCC(=O)N1CCN(Cc2ccc3c(c2)OCO3)CC1)c1ccccc1F	2	0	1	0	-14	1
CCNC(=O)C1(C)CCCN(C(=O)c2sc(-c3ccccc3)nc2C)C1 (stereo not given)	-7	-1	11	4	3	0
COc1ccc(C(=O)Nc2ccccc2C(=O)N2CCOCC2)cc1	10	-4	6	-6	-6	0
COc1ccccc1NC(=S)N1CCc2cc(OC)c(OC)cc2C1	-1	-3	-17	-1	24*	0
Cc1nn(-c2ccccc2)c(C)c1NC(=O)COC(=O)c1ccccc1OC(F)F	-7	0	18	9	-2	1

Screens as filed in PubChem BioAssay.
